From PubChem BioAssay AID504727 (Broad Institute, 2011)
The source made the active and inactive calls.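 The calls were made as follows: active = fitted half-maximal concentration AC50 at or below ten times the highest valid tested dose, with signal falling as DNA is displaced (actives reach about 34 µM in these data); inconclusive = flat fit at moderate signal loss, or poor fit quality; inactive = the rest, including signal rising instead of falling.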

Assay: acridine orange-DNA binding displacement – biochemical, fluorescence polarization, cherry-picked samples, set 2, artefact control for KSHV LANA DNA-binding inhibitor project, dose response (AID 504727);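 as to activity change, negative = DNA displacement: 0% = median of neutral control wells and -100% = mitoxantrone positive control wells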
Details: series mostly up to 35 µM; activity change, negative = DNA displacement: at the top concentration

Activity change, negative = DNA displacement, inactive:
Cc1ccc(C(CC(=O)N2CCCCC2)c2ccccc2)c(O)c1C (stereo not drawn) 2.77%
CCCOc1ccc(C=Nc2ccc(OC)c(S(=O)(=O)N3CCOCC3)c2)c(O)c1 -0.786%
CCC(=O)Nc1cccc(C(=O)/C=C/c2ccccc2)c1 3.15%
O=C1c2ccccc2C(=O)N1Cc1ccc2c(c1)OCO2 3.36%
CCN(C(=O)COC(=O)c1nc2nc(C)cc(C)n2n1)C1CCCCC1 0.71%
COc1ccc(-c2nc(C(=O)O)cs2)cc1OC 3.6%
CC(=O)c1ccc2c(c1)C1C=CCC1C(C(=O)O)N2 (stereo not drawn) 5.9%
Nc1c(-c2ccccn2)cnn1-c1nc(-c2ccc(F)cc2)cs1 9.09%
O=S(=O)(NCc1cccnc1)c1ccc(Cl)s1 5.04%
CCc1nnc(NC(=O)c2cccc(S(=O)(=O)N(C)c3ccccc3)c2)s1 -0.138%
CCOC(=O)CCCn1c(C)nc(=O)c(-c2ccccc2)c1C -0.814%
CC(C)C(=O)N1CCN(c2ccccc2NC(=S)NC(=O)c2ccco2)CC1 1.99%
CCOC(=O)c1ccc[n+](CC(=O)c2ccc(OC)cc2)c1 -0.822%
COc1ccc(NC(=O)Cc2nnc(SCC(=O)Nc3nccs3)n2C)cc1 4.06%
O=C1C=C(c2ccoc2)N2CCC[C@H]2C1 1.45%
Cc1ccc(NC(=O)c2ccc(Cl)c(S(=O)(=O)N3CCc4ccccc43)c2)nc1 5.37%
CN(CC(=O)Nc1ccc(N2CCOCC2)cc1)C(=O)CSc1ccc(Br)cc1 3.79%
CC(=O)NC(C(=O)c1ccccc1)C(=O)c1ccccc1 5.17%
CSCCC(NC(=O)c1ccccc1Cl)C(=O)N1CCCC(C)C1 (stereo not drawn) 2.53%
O=C(O)C1(c2ccccc2)CCN(S(=O)(=O)c2ccc(Cl)s2)CC1 0.613%
CC(C)(CS(=O)(=O)[O-])NC(=O)CC[N+](C)(C)CCO 8.27%
Cc1ccc(N=Nc2c(O)[nH]c3ccc(F)cc23)cc1 64.6%
Cc1ccc(OCC(=O)NC(=S)Nc2cccc(NC(=O)c3ccc(Cl)cc3Cl)c2)cc1 0.722%
O=C(c1cnn2c(-c3ccccc3)cc(-c3ccccc3)nc12)N1CCN(Cc2ccccc2)CC1 5.71%
Cc1cc(C)n(CC(=O)NNC(=O)CC(C)c2ccccc2)n1 (stereo not drawn) 2.41%
O=C(O)/C=C/c1ccccc1Oc1ccccc1 5.3%
CCN(c1ccc(C)cc1C)S(=O)(=O)c1nnc(NC(=O)c2ccco2)s1 7.43%
COc1ccc(/C=C/c2cc(C(F)(F)F)[nH]c(=O)n2)cc1OC -1.76%
COc1ccc(NS(=O)(=O)c2cccc3ccccc23)cc1 3.43%
Cc1ccc(NC(=O)CN2C(=O)N/C(=C/c3cc(C)n(-c4ccc(C(=O)O)cc4)c3C)C2=O)cc1 5.76%
O=C1CC(=O)N(Cc2ccco2)C(=O)N1 8.41%
Nc1ccc(C(=O)Nc2ccc3c(O)cc(S(=O)(=O)O)cc3c2)cc1 3.9%

AC50, inactive:
COC(=O)C(NC(=O)C(C)NC(=O)OCc1ccccc1)C(C)C (stereo not drawn) > 35 µM

AC50, active:
O=C(O)c1ccccc1C1=Nc2ccc(O)cc2Oc2cc(O)ccc21 13.4 µM
CCC1(c2ccccc2)NC(=O)N(CC(=O)Nc2ccc(OC)nc2)C1=O (stereo not drawn) 7.64 µM
Nc1ccc2nc3c(=O)[nH]c(=S)[nH]c3nc2c1 3.69 µM
CN(C)CCNc1ccc2ncn3c4ccc(O)cc4c(=O)c1c23 8.68 µM
COc1cccc2c1C(=O)c1c(O)c3c(c(O)c1C2=O)C[C@@](O)(C(C)=O)C[C@@H]3O[C@H]1C[C@H](N)[C@H](O)[C@H](C)O1 1.89 µM
